The sample as a whole holds a higher share of hits than the screen did.
Chlamy TAG = algal TAG accumulation induction; hit rate 0.84% among 44,000; AID 1159537; calls only at 10 µM (by protocol); Chlamydomonas reinhardtii TAG, Nile Red fluorescence, 72 h; call rule not given here;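 also: hits raise Nile Red signal meaning more stored TAG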
Calls only; . = inactive; + = active, no number.

SMILES	Chlamy TAG
NC(=O)C1CCN(CC2CC=CCC2)CC1 (configuration not stated)	.
Cc1ccc(CN2CCC(C(=O)N3CCN(c4ccccc4F)CC3)CC2)o1	+
COc1ccc(CN2CCCCCC2)cc1OC	.
C=CCn1c(SCC(=O)NCCc2ccccc2)nnc1-c1ccc(Cl)cc1Cl	+
c1ccc(CN2CCC(NC3C4CC5CC(C4)CC3C5)CC2)cc1 (configuration not stated)	.
CC(=O)c1cccc(NC(=O)CN(C)S(=O)(=O)c2ccc(Br)cc2)c1	.
OC(COc1ccc(Br)cc1)CN1CCOCC1 (configuration not stated)	.
C(=C\c1ccccc1)/CN1CCN(c2ncccn2)CC1	.
CC(CC(=O)Nc1ccc(F)c(F)c1)c1ccccc1 (configuration not stated)	.
CC(C)(C#N)OC(=O)NC1CCCCC1	.
O=[N+]([O-])c1ccc(OCCCN2CCCC2)cc1	.
O=[N+]([O-])c1ccccc1CN1CCN(CC2CC=CCC2)CC1 (configuration not stated)	.
COc1ccc(CN2CCN(CC3CC4C=CC3C4)CC2)cc1OC (configuration not stated)	+
Cc1cc(Cl)ccc1OCC(=O)Nc1ccc([N+](=O)[O-])cc1	.
CCN(Cc1ccccc1)C(=O)C1CCN(CCCc2ccccc2)CC1	+
CCS(=O)(=O)N1CCN(CC2CC3C=CC2C3)CC1 (configuration not stated)	.
C1=CCC(CN2CCN(Cc3ccco3)CC2)CC1 (configuration not stated)	.
CCOc1cccc(OCCN2CCOCC2)c1	.
O=C1CCCCCN1C(=O)c1ccc(Cl)cc1	.
OC(COc1ccc(Br)cc1)CN1CCCCCC1 (configuration not stated)	+
Cn1cnnc1SCc1ccc(Cl)cc1Cl	.
C1=CC2CC1CC2CN1CCN(Cc2ccccc2)CC1 (configuration not stated)	+
c1ccc(OCCCN2CCOCC2)cc1	.
Fc1ccccc1CSc1nc2ncccc2[nH]1	.
C#CCN1C(=O)C(=O)c2cc(Br)ccc21	.
SMILES	Chlamy TAG
Clc1ccccc1-c1nnc(-c2ccccc2Cl)o1	.
Cc1c(C(=O)c2ccccc2)n(C)c2ccccc12	.
Fc1ccc(CN2CCN(Cc3ccncc3)CC2)cc1	.
COc1ccc(CN2CCN(C/C=C/c3ccccc3)CC2)c(O)c1	.
CCc1ccc(NC(=O)COc2ccc(Cl)cc2)cc1	.
Cc1ccccc1OCC(O)CN1CCN(CC(O)COc2ccccc2C)CC1 (configuration not stated)	.
O=C(Nc1ccc(Br)cn1)c1ccc(F)cc1	.
Cc1ccccc1NS(=O)(=O)c1ccc(C)c(C(=O)O)c1	.
COc1ccc(NC(=O)CN(c2ccc(C(C)C)cc2)S(C)(=O)=O)cc1OC	.
Cc1c(NC(=O)COc2ccc(Br)cc2)cccc1[N+](=O)[O-]	+
CCCN(CC1CC1)C1CC(=O)N(c2ccc(OCC)cc2)C1=O (configuration not stated)	.
COc1ccc2nc(NC(=O)c3ccccc3Br)sc2c1	.
COc1ccc(/C(C#N)=C/c2cccc(Br)c2)cc1OC	.
c1ccc(CCN2CCC(N3CCC(N4CCCCC4)CC3)CC2)cc1	.
CCOc1ccc(C(=O)N2CCN(CC)CC2)cc1	.
Fc1ccccc1CSc1nnc(-c2ccncc2)n1-c1ccccc1	.
COc1ccc(CN2CCC(C(=O)N3CCN(c4cccc(C)c4C)CC3)CC2)cc1	.
CCOc1cc(C(=O)Nc2ccc3c(c2)OCCO3)cc(OCC)c1OCC	.
O=C(c1ccc(F)cc1)N1CCN(CC2CC3C=CC2C3)CC1 (configuration not stated)	.
CCCCOc1ccccc1NC(=O)C1CCCCC1	.
COc1cccc(N2CCN(CC3CC4C=CC3C4)CC2)c1 (configuration not stated)	+
C(=C\c1ccccc1)/CN1CCN(C2C3CC4CC(C3)CC2C4)CC1 (configuration not stated)	+
Cc1ccc(OCC(O)CN2CCCCC2)c(C)c1 (configuration not stated)	.
Cc1ccc(C)c(N2CCN(CC3CC4C=CC3C4)CC2)c1 (configuration not stated)	+
COc1ccc(N2C(=O)CC(NC3CCN(Cc4ccccc4)CC3)C2=O)cc1 (configuration not stated)	.
SMILES	Chlamy TAG
CC(C)CN1CCC(C(=O)N2CCN(c3ccccc3F)CC2)CC1	.
O=S(=O)(c1ccc(Cl)cc1)N1CCN(C2CCCC2)CC1	.
CC(C)(C)c1ccc(C(=O)N2CCCCCC2)cc1	.
COc1ccc(N(CC(=O)Nc2ccccc2C)S(=O)(=O)c2ccc(OC)c(OC)c2)cc1	.
CC(C)(C)c1ccc(OCCCCN2CCOCC2)cc1	+
C=CCn1c(SCC(=O)O)nnc1-c1ccc(Cl)cc1	.
O=C(C1CCCCC1)N1CCN(c2ccccc2F)CC1	.
CC(=O)N1CCN(C2CCCCCC2)CC1	.
O=C(c1cc(F)c(F)cc1Br)N1CCN(c2ccc([N+](=O)[O-])cc2F)CC1	.
CCN(CC)CC#CC(C)(O)C(C)C (configuration not stated)	.
C=C(C)CN(CC)C(=O)C1CCN(Cc2cccnc2)CC1	.
CC(=O)Nc1cccc(NC(=O)c2ccc(F)cc2)c1	.
O=[N+]([O-])c1ccc(OCCCCN2CCOCC2)cc1	+
O=C(COc1ccc(Cl)cc1)Nc1nccs1	.
